Consider eight compounds from PubChem BioAssay (NCI).

The structures appear in SMILES notation. Compounds without any hit were thinned out: in the full panel of roughly 83,000, 20% have a hit.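 Cell lines were cultured in 96-well plates, exposed to a single compound concentration, and assessed for percent growth 48 hours later.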 A number with no mark means an inactive call. Activity calls are given as the source filed them. Rule for the calls: active = growth percent below 10; inactive = the rest.

Some test systems named below: DU-145 prostate; K-562 leukemia; MALME-3M melanoma; MDA-MB-231 breast; RXF 393 renal; SF-268 CNS; SF-295 CNS; SF-539 CNS; UACC-257 melanoma; M14 melanoma; HCT-15 colon; HT29 colon; SNB-75 CNS; SNB-19 CNS; U251 CNS; PC-3 prostate; SK-MEL-5 melanoma; UACC-62 melanoma; LOX IMVI melanoma.
Common to all, as to assay: NCI-60 one-dose screen, 48 h (100 = growth as untreated, 0 = no growth, -100 = all killed)
Conditions in all cases: 10 µM unless noted

Regarding `N#Cc1nc(-c2cccc(Br)c2)cc(-c2ccc(Nc3nc(N4CCCCC4)nc(N4CCCCC4)n3)cc2)c1N`, the growth in the experiment on DU-145 prostate is -39% (active); with K-562 leukemia it was 4.51% (active); with MALME-3M melanoma, -80.9% (active); in the experiment on MDA-MB-231 breast it was -67.4% (active); with RXF 393 renal, -70.9% (active); in the experiment on SF-268 CNS, 5.03% (active). The growth in the experiment with SF-295 CNS is 82.8%; in the experiment on SF-539 CNS, -75.9% (active); in the experiment with UACC-257 melanoma it was -35.8% (active); in the experiment with M14 melanoma, 2.1% (active); with HCT-15 colon, -39% (active); in the experiment on HT29 colon, -24.6% (active). For the same compound, the growth with SNB-75 CNS was -45.1% (active); in the experiment with SNB-19 CNS, 52.7%; in the experiment with U251 CNS, -15.8% (active); with PC-3 prostate, 12%; in the experiment on SK-MEL-5 melanoma, -49.3% (active); in the experiment on UACC-62 melanoma it was -35.9% (active). Also, the growth in the experiment with LOX IMVI melanoma is -95.7% (active).
For `C/C=C(\C)C(C(=O)NC1CCCCC1)N(C(=O)C1CCc2cc(F)ccc2O1)c1ccc([N+](=O)[O-])cc1` (configuration not stated), the growth with DU-145 prostate was 105%; in the experiment on K-562 leukemia, 80.7%; in the experiment with MALME-3M melanoma, 92.4%; in the experiment on MDA-MB-231 breast, 77.7%; in the experiment with RXF 393 renal it was 98.4%; with SF-268 CNS it was 87%. Besides, the growth is 82.5% in the experiment with SF-295 CNS; 92.8% in the experiment on SF-539 CNS; 93% in the experiment on UACC-257 melanoma; 82.4% in the experiment on M14 melanoma; 74% in the experiment on HCT-15 colon; 74.4% with HT29 colon. Further, the growth with SNB-75 CNS was 72.8%; with SNB-19 CNS, 85.7%; with U251 CNS, 93.1%; in the experiment on PC-3 prostate, 72.7%; with SK-MEL-5 melanoma, 42.1%; in the experiment with UACC-62 melanoma, 70.1%. Further, the growth in the experiment with LOX IMVI melanoma was 87.7%.
With `C[C@]12CCc3nc(Nc4ccc(O)cc4)sc3C1=CC[C@@H]1[C@@H]2CC[C@]2(C)/C(=N/NC(N)=S)CC[C@@H]12`, the growth with DU-145 prostate was -62.4% (active); in the experiment on K-562 leukemia, -2.83% (active); in the experiment on MALME-3M melanoma it was -60.5% (active); in the experiment on MDA-MB-231 breast, -40.4% (active); in the experiment on RXF 393 renal it was -67.6% (active); in the experiment with SF-268 CNS, -17% (active). Further, the growth in the experiment on SF-295 CNS was -8.62% (active); in the experiment with SF-539 CNS, 5.79% (active); in the experiment on UACC-257 melanoma, -9.35% (active); with M14 melanoma it was -23.8% (active); with HCT-15 colon it was -48% (active); in the experiment on HT29 colon it was -47.6% (active). Also, the growth with SNB-75 CNS was -2.86% (active); in the experiment with SNB-19 CNS, -13.1% (active); in the experiment with U251 CNS, -70.3% (active); in the experiment with PC-3 prostate it was -33.7% (active); in the experiment on SK-MEL-5 melanoma, -61.2% (active); in the experiment on UACC-62 melanoma it was -74.8% (active). In the experiment on LOX IMVI melanoma, the growth was -52.5% (active).
With `COc1c(B(O)O)cccc1-c1nc2ccc3[nH]ncc3c2c2c1CCCC2`, the growth was 11.1% in the experiment on DU-145 prostate; 38.5% in the experiment on K-562 leukemia; 82.6% with MALME-3M melanoma; 25.2% with MDA-MB-231 breast; -15.8% (active) with RXF 393 renal; 23.2% with SF-268 CNS. Moreover, the growth in the experiment with SF-295 CNS is 34.8%; in the experiment with SF-539 CNS, 0.769% (active); with UACC-257 melanoma, 34%; in the experiment on M14 melanoma, 58.1%; with HCT-15 colon it was 25.4%; in the experiment with HT29 colon it was 37.9%. Also, the growth is -2.29% (active) in the experiment on SNB-75 CNS; 12.5% in the experiment with SNB-19 CNS; 13.2% in the experiment with U251 CNS; 18.4% in the experiment on PC-3 prostate; 42.3% in the experiment on SK-MEL-5 melanoma; 26.6% in the experiment on UACC-62 melanoma. Also, the growth in the experiment on LOX IMVI melanoma is -15.4% (active).
`CNCc1ccccc1CN(CC(=O)Nc1ccc2c(c1)CC1(C2)C(=O)Nc2ncccc21)C(=O)C(C)(C)C` (configuration not stated): the growth in the experiment on DU-145 prostate is 112%; in the experiment on K-562 leukemia it was 107%; in the experiment on MALME-3M melanoma it was 99.5%; with MDA-MB-231 breast, 108%; in the experiment with RXF 393 renal it was 126%; with SF-268 CNS, 101%. For the same compound, the growth was 106% in the experiment with SF-295 CNS; 100% in the experiment on SF-539 CNS; 102% with UACC-257 melanoma; 98.7% with M14 melanoma; 111% in the experiment on HCT-15 colon; 105% in the experiment on HT29 colon. The growth in the experiment on SNB-75 CNS was 83.2%; in the experiment on SNB-19 CNS, 103%; with U251 CNS, 103%; in the experiment on PC-3 prostate it was 98%; in the experiment with SK-MEL-5 melanoma, 103%; in the experiment with UACC-62 melanoma, 99.8%. In addition, in the experiment on LOX IMVI melanoma, the growth was 97.4%.
Consider `CC(=O)c1ccc(Nc2nc(Cl)nc(Oc3c(Cl)cccc3Cl)n2)cc1`, for which the growth with DU-145 prostate was 91.1%; in the experiment with K-562 leukemia, 82.5%; in the experiment with MALME-3M melanoma, 83.2%; with MDA-MB-231 breast it was 80%; with RXF 393 renal, 101%; in the experiment on SF-268 CNS, 91.3%. For the same compound, the growth in the experiment on SF-295 CNS is 89.6%; with SF-539 CNS, 90.4%; with UACC-257 melanoma, 95.4%; in the experiment with M14 melanoma it was 101%; in the experiment with HCT-15 colon, 89.7%; in the experiment with HT29 colon it was 73.6%. Moreover, the growth with SNB-75 CNS is 75%; in the experiment on SNB-19 CNS, 81.9%; in the experiment with U251 CNS it was 76.9%; in the experiment on PC-3 prostate it was 72.5%; with SK-MEL-5 melanoma, 79.1%; in the experiment on UACC-62 melanoma, 80.6%. Moreover, in the experiment with LOX IMVI melanoma, the growth was 87.9%.
In the case of `CC1(C)CC[C@]2(C(=O)N3CCNCC3)CC[C@]3(C)C(=CC[C@@H]4[C@@]5(C)CCC(=O)C(C)(C)[C@@H]5CC[C@]43C)[C@@H]2C1`, the growth was 109% in the experiment on DU-145 prostate; 109% in the experiment on K-562 leukemia; 112% with MALME-3M melanoma; 112% in the experiment on MDA-MB-231 breast; 115% in the experiment with RXF 393 renal; 100% in the experiment on SF-268 CNS. The growth is 99.5% in the experiment on SF-295 CNS; 101% in the experiment with SF-539 CNS; 106% in the experiment with UACC-257 melanoma; 109% with M14 melanoma; 105% in the experiment with HCT-15 colon; 107% with HT29 colon. The growth in the experiment on SNB-75 CNS is 91.6%; in the experiment with SNB-19 CNS, 98%; with U251 CNS, 105%; in the experiment on PC-3 prostate, 101%; in the experiment on SK-MEL-5 melanoma, 102%; in the experiment on UACC-62 melanoma, 98.9%. In the experiment with LOX IMVI melanoma, the growth is 95.7%.
As to `COc1cc(CN2CCO[C@H](COc3cccc(F)c3)C2)ccc1Cl`, the growth in the experiment on DU-145 prostate was 41.5%; in the experiment with K-562 leukemia, 21.1%; in the experiment with MALME-3M melanoma, 63.8%; with MDA-MB-231 breast it was 33.2%; in the experiment with RXF 393 renal it was 79.3%; with SF-268 CNS, 48.2%. Also, the growth was 28% with SF-295 CNS; 59.5% with SF-539 CNS; 19.2% in the experiment with UACC-257 melanoma; 39.1% in the experiment with M14 melanoma; 26.3% in the experiment on HCT-15 colon; 42.6% in the experiment with HT29 colon. Besides, the growth was 45% with SNB-75 CNS; 29.8% in the experiment with SNB-19 CNS; 27.5% in the experiment with U251 CNS; 27.8% with PC-3 prostate; 37.7% with SK-MEL-5 melanoma; 44.7% in the experiment with UACC-62 melanoma. The growth with LOX IMVI melanoma is 50.7%.
